# Bioassay records deposited in PubChem by several laboratories.
# RTF Ca sens inh – cardiac RTF calcium desensitization. IANBD-labeled cardiac RTF, Ca2+ fluorescence. inhibition, % at 7.15 µM. 0.12% of 340,000 active;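 active means inhibition above the mean inhibition of all tested compounds plus 3 SD, cut at about 17% in these data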;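 further: assay run at fixed EC70 calcium of 1.6 mM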
# IDE act – activators of human insulin-degrading enzyme in cells; HEK cells, FAbeta-B cleavage, fluorescence polarization; 0% vehicle, 100% cell-free pure enzyme wells; 0.073% of 340,000 active; AID 493087; P14735; activation, % at 5.96 µM;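 active means activation above the mean of all tested compounds plus 3 SD, set per screening campaign, cut at about 17% in these data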
# Target sequence (P14735 whole entry, looked up): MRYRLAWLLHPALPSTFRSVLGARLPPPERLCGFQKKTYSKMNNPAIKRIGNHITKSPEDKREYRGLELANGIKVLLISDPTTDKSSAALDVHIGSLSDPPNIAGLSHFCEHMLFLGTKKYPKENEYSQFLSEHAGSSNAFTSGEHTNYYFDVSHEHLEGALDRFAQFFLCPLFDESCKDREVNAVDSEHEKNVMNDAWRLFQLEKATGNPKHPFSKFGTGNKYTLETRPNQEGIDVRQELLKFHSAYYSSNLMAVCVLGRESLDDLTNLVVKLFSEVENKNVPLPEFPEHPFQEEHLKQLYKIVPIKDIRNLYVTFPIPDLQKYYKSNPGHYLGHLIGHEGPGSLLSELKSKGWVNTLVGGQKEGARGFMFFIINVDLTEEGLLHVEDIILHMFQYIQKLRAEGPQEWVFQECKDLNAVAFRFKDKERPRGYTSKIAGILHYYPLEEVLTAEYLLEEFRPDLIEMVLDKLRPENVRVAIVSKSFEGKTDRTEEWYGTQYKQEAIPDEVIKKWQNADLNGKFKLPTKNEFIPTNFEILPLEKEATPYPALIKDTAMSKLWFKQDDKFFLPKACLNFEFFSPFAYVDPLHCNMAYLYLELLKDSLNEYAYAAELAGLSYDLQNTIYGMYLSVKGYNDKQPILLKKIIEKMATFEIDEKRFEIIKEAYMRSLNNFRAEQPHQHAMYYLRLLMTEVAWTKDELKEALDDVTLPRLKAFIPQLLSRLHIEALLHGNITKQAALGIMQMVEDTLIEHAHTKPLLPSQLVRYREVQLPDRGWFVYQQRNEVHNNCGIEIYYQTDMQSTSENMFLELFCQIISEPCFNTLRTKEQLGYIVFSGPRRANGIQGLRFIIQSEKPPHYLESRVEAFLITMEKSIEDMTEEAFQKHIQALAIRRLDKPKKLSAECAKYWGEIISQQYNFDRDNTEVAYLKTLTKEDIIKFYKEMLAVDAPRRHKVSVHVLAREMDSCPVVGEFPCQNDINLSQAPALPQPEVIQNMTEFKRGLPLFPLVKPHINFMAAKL
# IDE inh – cellular human IDE inhibition. P14735. HEK cells, FAbetaB cleavage, fluorescence polarization. inhibition, % at 5.59 µM. 0.41% of 320,000 active;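 active means percent inhibition above the average of all tested compounds plus 3 SD, set per screening campaign, cut at about 16% in these data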;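 further: IDE supplied by intact live HEK cells; FP after avidin binding of uncleaved biotin substrate so inhibition keeps polarization high; 0% = DMSO wells and 100% = 60 µM reference IDE inhibitor Ii1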
# cardiac RTF act – increases calcium sensitivity of human cardiac regulated thin filaments | P19429+P45379 | IANBD-labeled TnC RTF fluorescence at EC20 calcium; 0% EC20 calcium, 100% full calcium | 0.24% of 340,000 active | activation, % at 7.2 µM;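 active means activation above the mean over all tested compounds plus 3 SD, cut at about 30% in these data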;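 further: rise in fluorescence read as greater calcium sensitivity of cardiac thin filaments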
# LANA DNA inh – blocks KSHV LANA C-terminal domain binding to DNA; MBP-C-LANA/FAM-LBS DNA binding, fluorescence polarization; inhibition, % at 9 µM; 0.078% of 340,000 active;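 active means highest replicate inhibition at or above 60% at 9 µM, even if other replicates fall short; inactive means all replicates below 60% inhibition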;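 further: 0% = neutral control wells and 100% = 4 µM acridine orange control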
# Keap1-Nrf2 PPI – disrupts human Keap1 binding to Nrf2 peptide | Q14145 | Keap1 Kelch-Nrf2 peptide fluorescence polarization, 1536-well | inhibition, % at 9.4 µM | 0.15% of 340,000 active; in the data active means inhibition above about 12%;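 further: human Keap1 Kelch domain with fluorescein labeled Nrf2 9mer peptide probe; 0% = neutral control wells and 100% = peptide positive control; higher means more block of Keap1 binding to Nrf2 peptide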
# Keap1 Kelch bind – Keap1 (human) Kelch domain binding | shares compounds with Keap1-Nrf2 PPI | Keap1 Kelch thermal shift, delta Tm; stronger effect = higher value | max delta Tm, degrees C | 8% of 400 active; in the data active means max delta Tm above about 0.48 degrees C
# Sypro dye melt – shifts Sypro Orange melt without protein, a false positive; 140 tested, under 10 active; delta Tm, degrees C (test concentration not listed); Sypro Orange dye-only thermal melt, no protein, delta Tm; top dose 26 µM; AID 651858; shares compounds with Keap1-Nrf2 PPI;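 active means at highest dose tested, delta Tm positive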
# * hit, by the source's call; i = inactive; · = not tested or not shown. Sampled rows, rich in hits. Any-hit rate of the full collection: about 0.81%.
SMILES,RTF Ca sens inh,IDE act,IDE inh,cardiac RTF act,LANA DNA inh,Keap1-Nrf2 PPI,Keap1 Kelch bind,others
Clc1ccccc1C1=CC(c2ccco2)n2ncnc2N1 (stereo not drawn),-26,-5,-2,19,13,2,·,
CCOC(=O)c1c(C)[nH]c(C(=O)COC(=O)c2cccnc2Cl)c1C,-3,-17,15,-1,11,25*,-0.07,Sypro dye melt=-27
COc1ccc(/C=C2\SC(N)=NC2=O)cc1,-15,7,·,0,2,-4,·,
COC(=O)C1=C(C(=O)OC)[C@]2([C@@H]3CCCCN[C@@H](Cc4ccccc4)C(=O)N3Cc3ccccc3)C=C[C@H]1O2,2,2,·,9,1,-7,·,
O=C1c2cc([N+](=O)[O-])ccc2-c2cc(Br)c(N=C(NO)C(F)(F)F)cc21,-9,4,·,-8,3,2,·,
CC1(C)CC(=O)C2=C(C1)OC(N)=C(C#N)[C@@H]2c1ccccc1[N+](=O)[O-],-53,-9,9,41*,36,39*,-0.02,Sypro dye melt=-28
C/C(C/C(C)=C1/SC(=S)NC1=O)=C1\SC(=S)NC1=O,-6,-9,·,-5,32,49*,2*,
c1ccc2c(c1)[nH]c1c(N3CCSCC3)ncnc12,7,-10,11,-1,0,-4,·,
COc1ccc(NC(=O)NS(=O)(=O)c2ccc(C)cc2)cn1,-491,30*,·,348*,104*,77*,-0.13,
CCCCN(C(=O)CC1CCCCC1)c1c(N)n(CC(C)C)c(=O)[nH]c1=O,-10,3,-2,2,·,50*,-0.14,
C=CCN1C=C/C(=C\C=C(C#N)C#N)c2ccccc21,-3,-19,15,0,-2,-7,·,
CCN(C(C)=O)c1ccc(Oc2nc(OC)cc(OC)n2)cc1,-1,3,-3,-1,2,2,·,
CC(C)OCCCNC(=S)NNC(=O)c1ccc(Cl)c(Cl)c1,-1,4,11,-2,1,4,·,
CCOC(=O)c1c(C)oc2c1c(C=NCCO)c(O)c1ccccc12,-21,3,·,24,8,23*,-0.18,Sypro dye melt=-29
COc1cc(/C=C2\SC(=O)N(c3ccc(O)cc3)C2=O)cc(OC)c1OC,-4,4,1,-4,-1,2,·,
CCN(C(=O)COC(=O)C1CC1C)c1c(N)n(Cc2ccccc2)c(=O)[nH]c1=O (stereo not drawn),-10,-1,·,-6,2,-3,·,
COc1ccc2c(=O)c3c(=O)n(Cc4ccco4)c(-c4ccccc4)nc3oc2c1,4,1,-1,1,1,-1,·,
COCCCNC(=O)c1ccc2c3c(onc13)-c1ccccc1C2=O,-5,-1,3,6,18,79*,-0.19,
CN1C(=O)NC(c2ccccc2[N+](=O)[O-])C2=C1CCCC2=O (stereo not drawn),-64,6,-1,38*,46,29*,0.01,Sypro dye melt=-34
CCc1nc(N)nc(N)c1-c1ccc(Cl)c([N+](=O)[O-])c1,1,3,·,-4,-2,-1,·,
CC(C)NC(=O)N(C)C[C@H]1Oc2ccc(NS(=O)(=O)c3cn(C)cn3)cc2C(=O)N([C@H](C)CO)C[C@@H]1C,0,1,1,-5,22,29*,-0.11,
COc1ccccc1NC(=O)C(C)OC(=O)C1COc2ccccc2O1 (stereo not drawn),-9,3,-1,15,10,22*,-0.1,
COc1ccc2cc(/C=N/NC(=O)c3ccc(CN(c4cccc(Cl)c4Cl)S(C)(=O)=O)cc3)c(Cl)nc2c1,-16,6,5,0,2,4,·,
Cc1ccc(O)c(C(=O)c2cnc3c(c2)c(C)nn3-c2ccccc2)c1,-7,2,1,-8,1,23*,-0.1,Sypro dye melt=-28
Clc1ccc(C2=CC(c3ccco3)n3ncnc3N2)cc1 (stereo not drawn),-205,-25,12,217*,48,28*,-0.02,Sypro dye melt=-34
SMILES,RTF Ca sens inh,IDE act,IDE inh,cardiac RTF act,LANA DNA inh,Keap1-Nrf2 PPI,Keap1 Kelch bind,others
COc1ccc(/C=C2/SC(=S)N(Cc3ccccc3)C2=O)cc1O,7,3,·,2,0,1,·,
Cc1nc(-c2ccc(S(=O)(=O)N3CCCN(CCc4ccccc4)CC3)s2)cs1,·,·,-4,·,30,63*,-0.22,
CC(C)N1CC=C2C(C#N)=C(N)C(C#N)(C#N)C(c3ccccc3)C2C1 (stereo not drawn),-77,1,9,46*,33,12*,-0.09,Sypro dye melt=-30
CN(C(=O)CSc1nc2ccccc2c(=O)n1C)C1CCS(=O)(=O)C1 (stereo not drawn),-6,2,9,-2,1,0,·,
CNc1nnc(SCC(=O)c2cc(C)n(C3CC3)c2C)s1,-5,-4,5,-1,26,46*,-0.08,
O=C1CCn2c1c(O)c1ccccc1c2=O,-9,0,·,11,31,19*,-0.07,Sypro dye melt=-31
O=C(O)c1ccccc1C1=Nc2ccc(O)cc2Oc2cc(O)ccc21,-159,13,6,117*,111*,70*,-0.06,Sypro dye melt=-27
Cc1cc(Br)cc2c1NC(=O)C2(O)CC(=O)c1ccco1 (stereo not drawn),-4,4,-1,-3,-2,-5,·,
CC(OC(=O)C1COc2ccccc2O1)C(=O)N(C)c1ccccc1 (stereo not drawn),1,0,0,-1,-1,-4,·,
COc1cccc(/C=C/C(=O)OCC(=O)NC(=O)NC2CCCC2)c1,0,-10,4,-3,16,36*,-0.15,Sypro dye melt=-28
C=CCN1C(=O)C2C3C=CC(C2C1=O)C1C2C(=O)N(CC=C)C(=O)C2C31 (stereo not drawn),-10,-3,4,10,-1,-5,·,
CCN(CC)S(=O)(=O)c1ccc(C(=O)OCCN2C(=O)c3cccc4c(N5CCOCC5)ccc(c34)C2=O)cc1,-4,2,6,4,31,27*,0.07,
O=C(COC(=O)c1ccncc1)Nc1cccc2ccccc12,-11,2,3,5,10,14*,-0.09,
CCCCN1C(=O)/C(=C2/Sc3ccccc3N2C)S/C1=N\c1ncn[nH]1,-4,-1,2,6,21,41*,-0.07,Sypro dye melt=-28
CC(C)(C)c1cc(NC(=O)c2cccc(S(=O)(=O)N3CCOCC3)c2)no1,1,2,-1,15,-2,-1,·,
CN(C)CCN(C)Cc1c2ccccc2c(CN(C)CCN(C)C)c2ccccc12,-29,4,3,26,28,19*,-0.15,Sypro dye melt=-22
